The whole screen tested about 290,000 compounds, of which about 3,500 (1.2%) were called active.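 How the source made its calls: active means inhibition above the campaign mean inhibition over all tested compounds plus 3 SD (cut at about 28% in these data); inactive means the rest.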 The sample as a whole holds a higher share of actives than the screen did.
These compounds were tested on M18 aspartyl aminopeptidase (Plasmodium falciparum 3D7) (assay: PfM18AAP inhibitors, malaria aminopeptidase, primary screen, biochemical, QFRET, recombinant enzyme (AID 1822;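 further: 0% = plate median of test compound wells and 100% = 2 mM ZnCl2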)). Settings: H-Glu-NHMec fluorogenic cleavage, at 7.35 µM, active compounds read high.

Compound	inhibition
CCCCN1C(=O)C(C)=C(C)C1OCCc1ccc(OC)c(OC)c1 (stereo not drawn)	-8.94% (inactive)
O=C(CCN1C(=O)/C(=C/c2cccs2)SC1=S)NNC(=O)c1cccc(O)c1	-2.41% (inactive)
COc1ccc(-c2nonc2NC(=O)c2oc3ccc(F)cc3c2C)cc1OC	2.64% (inactive)
CCC(C)Sc1nc2c(cnn2-c2ccc(F)cc2)c(=O)[nH]1 (stereo not drawn)	1.81% (inactive)
CCOC(=O)C1(CCOc2ccccc2)CCN(Cc2ccc(C#CCCO)cc2)CC1	3.95% (inactive)
CN(C)CCCN(C(=O)COc1ccccc1)c1nc2c(Cl)cccc2s1	-2.07% (inactive)
Cc1cc([N+](=O)[O-])c(-c2ccc(/C=N/n3cnnc3)o2)cc1Cl	40.4% (active)
COC(=O)c1ccccc1Sc1c(/C=N/OCc2ccc(Cl)cc2)c(C(F)(F)F)nn1C	2.22% (inactive)
CCOC(=O)c1c(NC(=S)NC(=O)c2ccco2)sc2c1CCCC2	6.75% (inactive)
COc1cccc(C(=O)NNS(=O)(=O)c2ccc(F)cc2)c1	10.3% (inactive)
COc1cccc(N(CC(=O)NCc2ccccc2)C(=O)CCC(=O)Nc2nccs2)c1	-7.44% (inactive)
CC1CCN(C(=O)c2ccc3c(=O)n4c(nc3c2)CCCCC4)CC1	-5.35% (inactive)
COc1cccc2sc(Nc3nc(C)c(C(C)=O)s3)nc12	7.92% (inactive)
Cc1cc(C)n(-c2ccc(NC(=O)C3CCCCN3C(=O)c3cccs3)cc2)n1 (stereo not drawn)	10.7% (inactive)
COc1ccc(C(=O)Nc2c(N)nc(SCC(=O)Nc3ccc(C(C)=O)cc3)[nH]c2=O)cc1	7.68% (inactive)
Cc1ccc(-c2ccc(/C=C(\C#N)C(N)=S)o2)c([N+](=O)[O-])c1	34% (active)
COc1cc(/C=N/Nc2nc3ccccc3s2)ccc1O	4.41% (inactive)
COc1cccc(C2Nc3cccc4cccc(c34)N2)c1	-7.19% (inactive)
CCCc1cc(=O)n2[nH]c(C)c(-c3ccc(Cl)cc3)c2n1	-3.86% (inactive)
Nc1c(C(=O)c2cccs2)sc2nsc(SCCN3CCCCC3)c12	28.8% (active)
C=CCOc1ccccc1NC(=O)CN1C(=O)CNC1=O	-12.8% (inactive)
CCn1c(SCC(=O)NC2CC2)nnc1-c1ccncc1	-8.99% (inactive)
O=C1CSC(=S)N1/N=C/c1ccc(O)c([N+](=O)[O-])c1	39.1% (active)
Cc1cc(NC(=O)CSc2nc(=O)cc(N)n2-c2ccc(F)cc2)no1	2.27% (inactive)
Cc1ccc(-n2c(N)c(C(=O)N3CCOCC3)sc2=S)c(C)c1	4.98% (inactive)
COc1ccccc1N1CCN(C(=O)CSc2ncnc3c2cnn3-c2ccc(C)c(C)c2)CC1	-5.63% (inactive)
Cc1cc(C)nc(NNC2=CC(=O)CC(C)(C)C2)n1	42.9% (active)
Oc1c(Cl)cc(Cl)cc1/C=N/c1ncn[nH]1	45.4% (active)

From PubChem BioAssay AID1822 (The Scripps Research Institute Molecular Screening Center, 2009)
